We go through 36 compounds from PubChem BioAssay AID2113 (National Center for Advancing Translational Sciences (NCATS), 2009).

The test has as its target Lysosomal alpha-glucosidase (Homo sapiens) (UniProt P10253). Put plainly: Confirmation of Inhibitors and Activators of Human alpha-Glucosidase From Spleen Homogenate.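 For potency: fluorescence of 4-methylumbelliferone released from a fluorogenic glucopyranoside substrate at pH 5.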 In a few lines: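 Compounds titrated against spleen-homogenate alpha-glucosidase, pH 5.0, 1 mM 4-MU-glucoside substrate, 37 C for 40 min. Fluorescence after pH 10 stop, normalised to no-enzyme and enzyme controls; Hill-equation AC50.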

Records with an inconclusive call do not appear. Where a call stands in place of a potency, no number is given. The source made the active and inactive calls. Calls come from the whole dose curve; as a rule, active = well fitted curve in either direction with a large enough effect; inconclusive = small, poorly fitted or top-dose-only effect; inactive = no such curve, though single readings can be large or run the other way.
Potency is the fitted concentration of half-maximal effect.

Consider `C(=C\c1nccc2c1[nH]c1ccccc12)/c1ccc2c(c1)OCO2`, for which the Potency result is “inactive”.

With `CC(N=C(NC#N)Nc1ccncc1)C(C)(C)C` (stereo unspecified), the Potency result is “inactive”.

`COc1cc(CN2CCC(CO)(Cc3cccc(C(F)(F)F)c3)CC2)ccc1F`: the Potency entry was “inactive”.

On to `COc1ccccc1N1CCN(C(c2cccs2)C(C)NC(=O)c2cccs2)CC1` (stereo unspecified), for which the Potency entry was “inactive”.

On to `O=c1cc(-c2ccccc2)[nH]c2[nH]n(-c3ccccc3)c(=O)c12`, for which the Potency result is “inactive”.

`c1csc(-c2nc(NCC3CCCO3)c3ccccc3n2)c1` (stereo unspecified): the Potency entry is “inactive”.

In the case of `CN1c2ccccc2-c2nc3ccccc3n2C1c1ccccn1` (stereo unspecified), the Potency was 14.1 µM (active).

Turning to `NC(=O)NN=C1c2cc(S(=O)(=O)N3CCOCC3)ccc2-c2ccc(S(=O)(=O)N3CCOCC3)cc21`, the Potency entry was “inactive”.

`COc1ccc2nc3c(cc2c1)Cn1c-3nc2ccccc2c1=O`: the Potency result was “inactive”.

For `O=S(=O)(c1ccc(Br)cc1)N1CCOCC1`, the Potency entry is “inactive”.

Consider `COc1cc(=O)[nH]c(=O)n1C(=O)Cc1ccccc1`, for which the Potency result was “inactive”.

In the case of `O=S(=O)(c1ccc(Cl)cc1)N1CCOCC1`, the Potency result is “inactive”.

`Cc1cccc(-n2c(N)cc(=O)[nH]c2=S)c1`: the Potency entry was “inactive”.

Regarding `O=C(O)c1c[nH]c2ccc(S(=O)(=O)N3CCOCC3)cc12`, the Potency entry was “inactive”.

As to `O=C(c1ccccc1)N1CCN(C(=O)N(c2ccccc2)c2ccccc2)CC1`, the Potency entry is “inactive”.

As to `CC1CC(C)CN(CC(=O)N2c3ccccc3CCc3ccccc32)C1` (stereo unspecified), the Potency result was “inactive”.

In the case of `N#Cc1c(-c2ccccc2)nc(SCc2nc(N)nc(N3CCCCC3)n2)[nH]c1=O`, the Potency result was “inactive”.

On to `CCOC(=O)C1CCCN(C(=O)CCC(=O)Nc2ccc3nc(N4CCOCC4)cc(C)c3c2)C1` (stereo unspecified), for which the Potency result is “inactive”.

Turning to `COc1ccc2nc(-c3ccc(N(C)C)cc3)sc2c1`, the Potency was 7.08 µM (active).

Turning to `O=C(Nc1ccc(OCC(=O)N2CCN(S(=O)(=O)c3ccccc3)CC2)cc1)c1ccco1`, the Potency result was “inactive”.

Take `CC(=O)c1ccc(N2CCN(S(=O)(=O)c3ccc4c(c3)C(Cl)(Cl)C(=O)N4)CC2)cc1`: the Potency was 32.6 µM [inhibitor] (active).

On to `O=C(Nc1ccccc1)C1CCN(S(=O)(=O)c2ccccc2)CC1`, for which the Potency result is “inactive”.

For the compound `COc1ccc(CCn2c(=S)[nH]c(=O)c3nccnc32)cc1OC`, the Potency result is “inactive”.

On to `COc1ccc2cc(C#N)c(=O)oc2c1`, for which the Potency result is “inactive”.

For `CCCN1CNc2c(c(=O)[nH]c(=S)n2CCc2ccc3c(c2)OCCO3)C1`, the Potency is 15.8 µM (active).

Turning to `O=C1CC(N2CCN(c3cccc(C(F)(F)F)c3)CC2)C(=O)N1c1ccc(F)cc1` (stereo unspecified), the Potency result was “inactive”.

Regarding `O=C(O)Cc1sc(-c2cc3ccccc3oc2=O)nc1-c1ccc(Br)cc1`, the Potency result was “inactive”.

In the case of `COc1cc(=O)[nH]c(=O)n1CC(=O)c1ccccc1`, the Potency result is “inactive”.

In the case of `CN1CC=C2C(C#N)=C(N)C(C#N)(C#N)[C@H](c3cccc(Cl)c3)C2C1` (stereo partly specified), the Potency entry is “inactive”.

For `CC(=O)c1ccc(N2CCN(S(=O)(=O)c3ccc(N4CCCC4=O)cc3)CC2)cc1`, the Potency result is “inactive”.

Take `O=C(Cc1ncc(C(F)(F)F)cc1Cl)NCCc1ccccc1`: the Potency result is “inactive”.

In the case of `Cc1cccn2c(=O)c3cc(C#N)c(=NC(=O)c4cccs4)n(CCCOC(C)C)c3nc12`, the Potency result is “inactive”.

`O=S(=O)(c1cccc(Br)c1)N1CCOCC1`: the Potency result is “inactive”.

`COc1ccc(CCn2c(=S)[nH]c(=O)c3c(C)cc(C)nc32)cc1OC`: the Potency entry was “inactive”.

`COc1ccc(S(=O)(=O)N2CCN(C(=O)COc3ccc4c(C)cc(=O)oc4c3)CC2)cc1`: the Potency result was “inactive”.

In the case of `C=CCn1c2ccccc2c2nnc(SCC(=O)NC(C(=O)OC)C(C)C)nc21` (stereo unspecified), the Potency entry is “inactive”.
